Test results reported in PubChem BioAssay AID1159580 (chemical genetic matrix, 2015).
Where “and” joins values, the source holds several entries; their conditions need not be identical. Equal entries are not always repeated. About 2,000 (36%) of roughly 5,500 compounds were called active. Not shown: some 18% with an inconclusive outcome. Cut-off read from the data, not from the text of the source: active = normalized growth mostly below about 0.91 (no sharp cut-off); inconclusive = no clear call, values can overlap the other calls; inactive = mostly above about 0.92. Some of the results follow.

Assay: chemical genetic growth profiling, strain panel (AID 1159580);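 note: tested at 20 µM; growth read once vehicle control cultures reached saturation at 30 °C; 1 = growth at the plate median or of vehicle wells; lower values mean less growth of the strain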
Settings: S. cerevisiae deletion strains, growth OD

Measured: normalized growth

O=C(O)CCC1NCC2CC1CN1CCCCC21 (configuration not stated)
inactive: locus YAL013W, strain DEP1, active compounds read low 1 | locus YAL021C, strain ccr4, active compounds read low 0.97 | locus YAL026C, strain drs2, active compounds read low 0.974 | locus YAL030W, strain snc1, active compounds read low 0.969 | locus YBL061C, strain skt5, active compounds read low 0.975 | locus YBR009C, strain hhf1, active compounds read low 0.989 | locus YBR021W, strain FUR4, active compounds read low 1.01 | locus YBR023C, strain chs3, active compounds read low 0.983 | locus YBR171W, strain sec66, active compounds read low 0.999 | locus YBR229C, strain ROT2, active compounds read low 1.01 | locus YBR231C, strain swc5, active compounds read low 0.986 | locus YBR279W, strain paf1, active compounds read low 0.977 | locus YCL011C, strain gbp2, active compounds read low 0.975 | locus YCL016C, strain dcc1, active compounds read low 0.98 | locus YCL029C, strain bik1, active compounds read low 0.997 | locus YCL061C, strain MRC1, active compounds read low 0.989 | locus YCL069W, strain vba3, active compounds read low 0.985 | locus YCR088W, strain abp1, active compounds read low 0.982 | locus YDL005C, strain med2, active compounds read low 0.969 | locus YDL035C, strain GPR1, active compounds read low 1.02 | locus YDL040C, strain nat1, active compounds read low 0.982 | locus YDL074C, strain BRE1, active compounds read low 0.999 | locus YDL101C, strain DUN1, active compounds read low 1 | locus YDL134C, strain PPH21, active compounds read low 1 | locus YDL185W, strain tfp1, active compounds read low 0.997 | locus YDL192W, strain arf1, active compounds read low 0.998 | locus YDR001C, strain nth1, active compounds read low 0.967 | locus YDR069C, strain doa4, active compounds read low 0.987 | locus YDR101C, strain arx1, active compounds read low 0.999 | locus YDR137W, strain rgp1, active compounds read low 0.975 | locus YDR150W, strain NUM1, active compounds read low 0.998 | locus YDR159W, strain sac3, active compounds read low 0.978 | locus YDR162C, strain NBP2, active compounds read low 1 | locus YDR195W, strain ref2 0.975 | locus YDR297W, strain sur2, active compounds read low 0.974 | locus YDR318W, strain mcm21, active compounds read low 1.02 | locus YDR334W, strain swr1, active compounds read low 0.931 | locus YDR335W, strain msn5, active compounds read low 0.969 | locus YDR388W, active compounds read low 0.994 | locus YDR392W, strain spt3, active compounds read low 0.914 | locus YDR502C, strain sam2, active compounds read low 0.988 | locus YEL003W, strain gim4, active compounds read low 0.967 | locus YEL037C, strain rad23, active compounds read low 0.999 | locus YEL061C, strain CIN8 (second series), active compounds read low 0.97 | locus YEL061C, strain CIN8, active compounds read low 1.02 | locus YER015W, strain faa2, active compounds read low 0.966 | locus YER016W, strain bim1, active compounds read low 0.973 | locus YER110C, active compounds read low 0.999 | locus YER111C, strain swi4, active compounds read low 0.98 | locus YER155C, strain BEM2 (second series), active compounds read low 0.999 | locus YER155C, strain BEM2, active compounds read low 1 | locus YER167W, strain BCK2, active compounds read low 1 | locus YFR010W, strain ubp6, active compounds read low 0.974 | locus YGL078C, strain dbp3, active compounds read low 0.982 | locus YGL086W, strain mad1, active compounds read low 1.02 | locus YGL167C, strain pmr1, active compounds read low 0.965 | locus YGL173C, strain kem1, active compounds read low 0.963 | locus YGL227W, strain vid30, active compounds read low 0.986 | locus YGL240W, strain doc1, active compounds read low 0.985 | locus YGL248W, strain PDE1, active compounds read low 1 | locus YGL253W, strain hxk2, active compounds read low 0.978 | locus YGR078C, strain PAC10, active compounds read low 1 | locus YGR135W, strain pre9, active compounds read low 0.98 | locus YGR229C, strain SMI1, active compounds read low 0.983 | locus YGR252W, strain gcn5, active compounds read low 1.06 | locus YHR013C, strain ard1, active compounds read low 0.95 | locus YHR027C, strain rpn1, active compounds read low 0.953 | locus YHR030C, strain SLT2, active compounds read low 1.01 and 1.03 | locus YHR079C, strain IRE1 (second series), active compounds read low 1 | locus YHR079C, strain IRE1, active compounds read low 1.01 | locus YHR094C, strain hxt1, active compounds read low 0.999 | locus YHR129C, strain ARP1, active compounds read low 1.01 | locus YHR142W, strain chs7, active compounds read low 0.938 | locus YHR200W, strain rpn10, active compounds read low 1 | locus YIL066C, strain RNR3, active compounds read low 1.02 | locus YIL073C, strain SPO22, active compounds read low 1.03 | locus YIL125W, strain kgd1, active compounds read low 0.993 | locus YIR030C, strain dcg1, active compounds read low 0.986 | locus YJL092W, strain hpr5, active compounds read low 0.979 | locus YJL095W, strain BCK1 (second series), active compounds read low 0.976 | locus YJL095W, strain BCK1, active compounds read low 1 | locus YJL115W, strain asf1, active compounds read low 0.958 | locus YJL129C, strain trk1, active compounds read low 0.952 | locus YJL134W, strain LCB3, active compounds read low 0.999 | locus YJL154C, strain vps35, active compounds read low 0.967 | locus YJL164C, strain tpk1, active compounds read low 0.976 | locus YJL166W, strain qcr8, active compounds read low 0.975 | locus YJL168C, strain set2, active compounds read low 0.995 | locus YJL187C, strain SWE1 (second series), active compounds read low 1.01 | locus YJL187C, strain SWE1, active compounds read low 0.974 | locus YJR043C, strain POL32, active compounds read low 1.03 | locus YJR066W, strain TOR1, active compounds read low 0.98
